# Measurements taken from PubChem BioAssay (EPA / NIEHS).
# Results filed as inconclusive are left out. The source made the active and inactive calls. How the source made its calls: active means hit-call score of the fitted dose curve at least 0.9, where 1 is the maximum; inconclusive means response in the unintended direction; inactive means score below 0.9.
# Key:
# [1] = biological target: human Caspase 2 (CASP2), CASP2 (gene 835) (UniProt P42575); assay: NVS_ENZ_hCASP2: NovaScreen (NVS) Enzymatic Assay for human Caspase 2 (CASP2) (AID 2283135)
# Sequence of human Caspase 2 (CASP2), CASP2 (gene 835) (P42575 whole entry, looked up): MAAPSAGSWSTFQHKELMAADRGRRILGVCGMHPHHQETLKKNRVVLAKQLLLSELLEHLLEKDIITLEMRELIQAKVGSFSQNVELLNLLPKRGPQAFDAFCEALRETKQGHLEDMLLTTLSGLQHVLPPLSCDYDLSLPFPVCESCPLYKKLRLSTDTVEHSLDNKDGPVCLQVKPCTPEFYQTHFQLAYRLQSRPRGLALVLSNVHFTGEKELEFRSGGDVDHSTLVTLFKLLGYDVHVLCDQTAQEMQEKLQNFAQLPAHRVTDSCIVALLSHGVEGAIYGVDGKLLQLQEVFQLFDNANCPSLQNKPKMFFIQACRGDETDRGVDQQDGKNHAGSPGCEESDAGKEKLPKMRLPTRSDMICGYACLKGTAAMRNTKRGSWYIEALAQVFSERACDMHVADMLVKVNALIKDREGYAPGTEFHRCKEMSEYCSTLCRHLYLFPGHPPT
# How it was run: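 Single-point duplicate testing at 25 uM preceded concentration series topping at 50 uM. Activity of the recombinant E. coli-derived protease was followed by fluorescent substrate cleavage 1 h post-dosing, relative to DMSO.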
# [2] = biological target: human Protein Tyrosine Phosphatase Non-receptor Type 2 (PTPN2), PTPN2 (gene 5771) (UniProt P17706); assay: NVS_ENZ_hPTPN2: NovaScreen (NVS) Enzymatic Assay for human Protein Tyrosine Phosphatase Non-receptor Type 2 (PTPN2) (AID 2283207)
# Sequence of human Protein Tyrosine Phosphatase Non-receptor Type 2 (PTPN2), PTPN2 (gene 5771) (P17706 whole entry, looked up): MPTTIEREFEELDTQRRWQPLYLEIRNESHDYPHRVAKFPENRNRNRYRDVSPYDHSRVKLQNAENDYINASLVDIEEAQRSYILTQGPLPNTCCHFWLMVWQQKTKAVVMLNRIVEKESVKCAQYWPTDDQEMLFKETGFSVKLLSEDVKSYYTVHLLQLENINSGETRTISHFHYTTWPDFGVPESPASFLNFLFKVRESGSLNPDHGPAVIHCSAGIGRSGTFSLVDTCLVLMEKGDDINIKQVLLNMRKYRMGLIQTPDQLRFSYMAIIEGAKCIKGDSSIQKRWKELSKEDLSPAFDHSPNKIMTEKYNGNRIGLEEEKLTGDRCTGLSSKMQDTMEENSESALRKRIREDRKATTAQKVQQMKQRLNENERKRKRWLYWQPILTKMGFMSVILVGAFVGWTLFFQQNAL
# How it was run: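 Activity measured as fluorescence after mobility-shift separation of substrate and product, 1 h after compound. Duplicate single-point 25 uM primary testing, concentration series for actives; inhibition scored as signal loss relative to DMSO baseline.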
# [3] = biological target: Voltage-dependent N-type calcium channel subunit alpha-1B (Rattus norvegicus) (UniProt Q02294); assay: NVS_IC_rCaChN: NovaScreen (NVS) Ion Channel Assay for rat Calcium Channel, Type N (CaChN) (AID 2283317)
# [4] = biological target: human Phosphatase and Tensin Homolog (PTEN), PTEN (gene 5728) (UniProt P60484); assay: NVS_ENZ_hPTEN: NovaScreen (NVS) Enzymatic Assay for human Phosphatase and Tensin Homolog (PTEN) (AID 2283203)
# Sequence of human Phosphatase and Tensin Homolog (PTEN), PTEN (gene 5728) (P60484 whole entry, looked up): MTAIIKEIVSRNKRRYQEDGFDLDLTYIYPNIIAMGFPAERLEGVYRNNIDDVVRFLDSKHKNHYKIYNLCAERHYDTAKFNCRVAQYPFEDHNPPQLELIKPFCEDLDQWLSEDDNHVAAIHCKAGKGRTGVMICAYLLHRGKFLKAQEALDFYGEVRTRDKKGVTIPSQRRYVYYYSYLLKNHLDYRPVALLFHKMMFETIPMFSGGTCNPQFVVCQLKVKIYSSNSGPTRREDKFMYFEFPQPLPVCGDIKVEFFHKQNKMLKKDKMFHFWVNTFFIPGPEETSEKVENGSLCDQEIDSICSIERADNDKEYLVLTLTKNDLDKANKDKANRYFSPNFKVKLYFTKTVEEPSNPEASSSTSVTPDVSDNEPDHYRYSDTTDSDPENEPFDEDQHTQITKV
# How it was run: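 Loss of fluorescent product signal after mobility-shift separation reports PTEN activity, recombinant human enzyme, 1 h after compound addition. Single 25 uM duplicate screen, then concentration-response on actives; DMSO baseline.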
# [5] = biological target: human Protein Tyrosine Phosphatase Receptor Type C (PTPRC), PTPRC (gene 5788) (UniProt P08575); assay: NVS_ENZ_hPTPRC: NovaScreen (NVS) Enzymatic Assay for human Protein Tyrosine Phosphatase Receptor Type C (PTPRC) (AID 2283212)
# Sequence of human Protein Tyrosine Phosphatase Receptor Type C (PTPRC), PTPRC (gene 5788) (P08575 whole entry, looked up): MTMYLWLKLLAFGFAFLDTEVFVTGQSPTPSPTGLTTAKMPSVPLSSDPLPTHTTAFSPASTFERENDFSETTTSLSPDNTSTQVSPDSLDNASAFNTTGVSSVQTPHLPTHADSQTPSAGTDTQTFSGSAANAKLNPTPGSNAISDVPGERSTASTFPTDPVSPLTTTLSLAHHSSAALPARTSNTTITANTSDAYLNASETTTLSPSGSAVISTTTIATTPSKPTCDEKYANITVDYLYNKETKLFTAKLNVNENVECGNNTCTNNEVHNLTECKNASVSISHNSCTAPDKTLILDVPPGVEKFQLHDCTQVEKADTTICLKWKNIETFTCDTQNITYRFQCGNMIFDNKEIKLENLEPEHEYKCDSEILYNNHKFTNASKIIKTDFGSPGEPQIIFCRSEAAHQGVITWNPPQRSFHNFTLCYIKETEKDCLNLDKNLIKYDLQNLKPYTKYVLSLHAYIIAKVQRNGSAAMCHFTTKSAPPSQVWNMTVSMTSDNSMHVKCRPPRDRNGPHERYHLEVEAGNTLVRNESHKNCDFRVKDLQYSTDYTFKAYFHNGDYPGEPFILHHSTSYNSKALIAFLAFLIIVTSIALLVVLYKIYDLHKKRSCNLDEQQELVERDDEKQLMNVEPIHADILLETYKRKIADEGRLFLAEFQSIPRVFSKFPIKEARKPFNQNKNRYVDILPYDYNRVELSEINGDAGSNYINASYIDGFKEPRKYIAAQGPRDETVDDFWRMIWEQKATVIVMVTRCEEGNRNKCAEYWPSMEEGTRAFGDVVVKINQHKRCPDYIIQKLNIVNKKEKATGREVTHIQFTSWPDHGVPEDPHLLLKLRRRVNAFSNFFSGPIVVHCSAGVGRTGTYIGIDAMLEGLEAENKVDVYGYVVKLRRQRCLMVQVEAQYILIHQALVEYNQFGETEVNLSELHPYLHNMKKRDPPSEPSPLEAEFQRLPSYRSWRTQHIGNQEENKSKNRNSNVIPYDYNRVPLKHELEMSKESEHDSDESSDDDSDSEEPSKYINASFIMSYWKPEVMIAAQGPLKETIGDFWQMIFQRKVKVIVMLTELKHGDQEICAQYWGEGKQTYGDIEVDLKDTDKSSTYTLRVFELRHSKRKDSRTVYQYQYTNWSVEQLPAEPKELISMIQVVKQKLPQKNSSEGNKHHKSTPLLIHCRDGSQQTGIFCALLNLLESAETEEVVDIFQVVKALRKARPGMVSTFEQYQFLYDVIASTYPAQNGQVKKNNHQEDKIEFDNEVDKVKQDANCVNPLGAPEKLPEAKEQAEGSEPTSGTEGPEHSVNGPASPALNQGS
# How it was run: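 Absorbance-based phosphatase activity of human PTPRC protein extracted from yeast was measured 1 h post-dosing. Compounds first tested at 25 uM in duplicate, then those passing threshold in singleton concentration series to 50 uM.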
# [6] = biological target: rat Neurotensin Receptor (NTS), Ntsr1 (gene 366274) (UniProt P20789); assay: NVS_GPCR_rNTS: NovaScreen (NVS) G Protein-Coupled Receptor Assay for rat Neurotensin Receptor (NTS) (AID 2283308)
# How it was run: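 Single-point duplicates at 25 uM, then concentration series to 50 uM max for hits, measured radioligand displacement on rat forebrain membrane preparations. Bound label counted by filtration scintillation at 1 h; signal loss relative to DMSO fitted.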
# [7] = biological target: human Aurora Kinase A - serine/threonine-protein Kinase 6 (AurA), AURKA (gene 6790) (UniProt O14965); assay: NVS_ENZ_hAurA: NovaScreen (NVS) Enzymatic Assay for human Aurora Kinase A - serine/threonine-protein Kinase 6 (AurA) (AID 2283142)
# Sequence of human Aurora Kinase A - serine/threonine-protein Kinase 6 (AurA), AURKA (gene 6790) (O14965 whole entry, looked up): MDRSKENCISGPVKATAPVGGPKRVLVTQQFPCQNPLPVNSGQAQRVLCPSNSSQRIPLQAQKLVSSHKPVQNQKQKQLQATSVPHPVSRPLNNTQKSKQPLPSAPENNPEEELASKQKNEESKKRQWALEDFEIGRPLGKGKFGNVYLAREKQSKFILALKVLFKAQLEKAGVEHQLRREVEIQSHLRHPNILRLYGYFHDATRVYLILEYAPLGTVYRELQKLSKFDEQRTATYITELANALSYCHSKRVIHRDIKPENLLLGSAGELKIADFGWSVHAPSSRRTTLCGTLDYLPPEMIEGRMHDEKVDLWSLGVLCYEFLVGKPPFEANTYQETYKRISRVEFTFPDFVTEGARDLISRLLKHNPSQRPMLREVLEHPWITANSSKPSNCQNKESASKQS
# How it was run: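 Recombinant human AurA activity read by fluorescence after mobility-shift separation of product from substrate; 1 hour incubation. Chemicals first run in duplicate at 25 uM, then concentration series to 50 uM if over threshold; fitted relative to DMSO.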
# [8] = biological target: human Epidermal Growth Factor Receptor (EGFR), EGFR (gene 1956) (UniProt P00533); assay: NVS_ENZ_hEGFR: NovaScreen (NVS) Enzymatic Assay for human Epidermal Growth Factor Receptor (EGFR) (AID 2283151)
# How it was run: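 Cell-free kinase assay, fluorescence plus electrophoretic mobility shift separating substrate and product, read 1 hour after dosing; loss of signal vs DMSO. Duplicate screen at 25 uM, then concentration-response to 50 uM.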
# [9] = biological target: human Fibroblast Growth Factor Receptor 1 (FGFR1), FGFR1 (gene 2260) (UniProt P11362); assay: NVS_ENZ_hFGFR1: NovaScreen (NVS) Enzymatic Assay for human Fibroblast Growth Factor Receptor 1 (FGFR1) (AID 2283159)
# How it was run: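 Cell-free recombinant kinase with fluorescent substrate, product separated by electrophoretic mobility shift; read 1 hour after dosing, loss of signal relative to DMSO. Initial screen in duplicate at 25 uM, actives followed in concentration series.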
# [10] = biological target: human IkappaB Kinase alpha (IKKa), CHUK (gene 1147) (UniProt O15111); assay: NVS_ENZ_hIKKa: NovaScreen (NVS) Enzymatic Assay for human IkappaB Kinase alpha (IKKa) (AID 2283167)
# How it was run: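 Compounds first run in duplicate at 25 uM, those meeting threshold (e.g. 30% inhibition) retested to maximum 50 uM. Enzyme activity of recombinant IKKa measured by fluorescence with electrophoretic mobility shift separation, 1 hour post-dosing, DMSO baseline.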
# [11] = biological target: human p21 Activated Kinase 4 (PAK4), PAK4 (gene 10298) (UniProt O96013); assay: NVS_ENZ_hPAK4: NovaScreen (NVS) Enzymatic Assay for human p21 Activated Kinase 4 (PAK4) (AID 2283189)
# How it was run: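 Extracted PAK4 enzyme activity read by fluorescence with mobility-shift separation 1 h after chemical addition. Duplicate single-concentration screen at 25 uM, DMSO as negative control.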
# [12] = biological target: human Raf-1 Proto-Oncogene, serine/threonine Kinase (RAF1), RAF1 (gene 5894) (UniProt P04049); assay: NVS_ENZ_hRAF1: NovaScreen (NVS) Enzymatic Assay for human Raf-1 Proto-Oncogene, serine/threonine Kinase (RAF1) (AID 2283216)
# Sequence of human Raf-1 Proto-Oncogene, serine/threonine Kinase (RAF1), RAF1 (gene 5894) (P04049 whole entry, looked up): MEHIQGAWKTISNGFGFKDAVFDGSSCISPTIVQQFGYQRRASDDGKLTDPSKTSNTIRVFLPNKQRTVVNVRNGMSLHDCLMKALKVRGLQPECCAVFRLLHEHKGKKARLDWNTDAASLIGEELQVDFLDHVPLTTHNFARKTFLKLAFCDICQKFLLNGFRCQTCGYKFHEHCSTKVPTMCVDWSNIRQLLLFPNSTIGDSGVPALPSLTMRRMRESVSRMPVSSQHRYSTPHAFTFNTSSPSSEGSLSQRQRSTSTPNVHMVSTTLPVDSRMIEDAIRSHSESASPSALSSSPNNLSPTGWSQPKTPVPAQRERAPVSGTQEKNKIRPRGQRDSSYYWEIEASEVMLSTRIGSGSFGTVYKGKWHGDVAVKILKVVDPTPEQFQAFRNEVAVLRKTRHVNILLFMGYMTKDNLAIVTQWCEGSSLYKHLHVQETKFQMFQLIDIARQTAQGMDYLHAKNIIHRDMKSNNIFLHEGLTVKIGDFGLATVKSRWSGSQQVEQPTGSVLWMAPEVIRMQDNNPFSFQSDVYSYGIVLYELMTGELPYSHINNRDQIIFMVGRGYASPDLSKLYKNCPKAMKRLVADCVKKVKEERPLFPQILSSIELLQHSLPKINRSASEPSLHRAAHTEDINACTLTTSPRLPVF
# How it was run: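 Single-point screening at 25 uM (duplicate), followed by singleton concentration-response to 50 uM maximum for chemicals exceeding threshold. Enzyme activity from fluorescent substrate-product mobility-shift separation after 1 h, relative to DMSO.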
# [13] = biological target: Bile acid receptor (Homo sapiens) (UniProt Q96RI1); assay: NVS_NR_hFXR_Agonist: NovaScreen (NVS) Nuclear Receptor Binding Assay for human Farnesoid X Receptor Agonism (FXR) (AID 2283347)
# How it was run: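 Agonist-mode FXR assay read by time-resolved FRET 1 h after compound addition, using isolated human receptor protein without cells. Duplicate 25 uM single-point primary screen, concentration series for confirmed actives; DMSO as baseline.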
# [14] = biological target: human Caspase 10 (CASP10), CASP10 (gene 843) (UniProt Q92851); assay: NVS_ENZ_hCASP10: NovaScreen (NVS) Enzymatic Assay for human Caspase 10 (CASP10) (AID 2283133)
# Sequence of human Caspase 10 (CASP10), CASP10 (gene 843) (Q92851 whole entry, looked up): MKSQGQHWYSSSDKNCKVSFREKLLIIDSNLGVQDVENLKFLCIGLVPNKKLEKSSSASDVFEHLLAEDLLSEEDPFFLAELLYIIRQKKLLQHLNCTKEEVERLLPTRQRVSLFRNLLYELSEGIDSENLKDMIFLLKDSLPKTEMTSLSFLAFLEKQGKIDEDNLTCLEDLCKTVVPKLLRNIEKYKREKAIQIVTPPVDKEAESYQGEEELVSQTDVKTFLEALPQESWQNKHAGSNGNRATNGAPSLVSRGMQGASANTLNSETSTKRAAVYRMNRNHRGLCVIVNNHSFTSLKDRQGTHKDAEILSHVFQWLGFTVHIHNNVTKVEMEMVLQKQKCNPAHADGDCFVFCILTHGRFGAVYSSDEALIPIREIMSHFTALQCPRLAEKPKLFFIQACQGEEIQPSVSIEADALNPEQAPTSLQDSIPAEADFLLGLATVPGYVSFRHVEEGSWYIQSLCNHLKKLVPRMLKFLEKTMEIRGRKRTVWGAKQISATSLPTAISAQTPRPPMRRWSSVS
# How it was run: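 Fluorescence-intensity enzyme read-out of E. coli-expressed CASP10 activity, 1 h after compound. Single-point duplicates at 25 uM preceded concentration-response testing (top 50 uM) of hits; inhibition expressed as signal loss versus DMSO.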
# [15] = biological target: human Matrix Metalloproteinase-1 (MMP1), MMP1 (gene 4312) (UniProt P03956); assay: NVS_ENZ_hMMP1: NovaScreen (NVS) Enzymatic Assay for human Matrix Metalloproteinase-1 (MMP1) (AID 2283181)
# How it was run: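 Cell-free fluorescent substrate assay of human MMP1, read after 1 h. A single 25 uM duplicate screen was followed by concentration series to a maximum of 50 uM for actives meeting threshold; inhibition analysed against DMSO baseline.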
# [16] = biological target: rat Acetylcholinesterase (AChE), Ache (gene 83817) (UniProt P37136); assay: NVS_ENZ_rAChE: NovaScreen (NVS) Enzymatic Assay for rat Acetylcholinesterase (AChE) (AID 2283233)
# How it was run: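 Compounds first screened at 25 uM in duplicate, then those passing threshold tested in concentration series up to 50 uM, against AChE from rat brain membranes. Enzyme activity read by absorbance at 0.33 h; inhibition scored versus DMSO.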
# [17] = biological target: rat Monoamine Oxidase, MAO-B, Peripheral (MAOBP), Maob (gene 25750) (UniProt P19643); assay: NVS_ENZ_rMAOBP: NovaScreen (NVS) Enzymatic Assay for rat Monoamine Oxidase, MAO-B, Peripheral (MAOBP) (AID 2283242)
# Sequence of rat Monoamine Oxidase, MAO-B, Peripheral (MAOBP), Maob (gene 25750) (P19643 whole entry, looked up): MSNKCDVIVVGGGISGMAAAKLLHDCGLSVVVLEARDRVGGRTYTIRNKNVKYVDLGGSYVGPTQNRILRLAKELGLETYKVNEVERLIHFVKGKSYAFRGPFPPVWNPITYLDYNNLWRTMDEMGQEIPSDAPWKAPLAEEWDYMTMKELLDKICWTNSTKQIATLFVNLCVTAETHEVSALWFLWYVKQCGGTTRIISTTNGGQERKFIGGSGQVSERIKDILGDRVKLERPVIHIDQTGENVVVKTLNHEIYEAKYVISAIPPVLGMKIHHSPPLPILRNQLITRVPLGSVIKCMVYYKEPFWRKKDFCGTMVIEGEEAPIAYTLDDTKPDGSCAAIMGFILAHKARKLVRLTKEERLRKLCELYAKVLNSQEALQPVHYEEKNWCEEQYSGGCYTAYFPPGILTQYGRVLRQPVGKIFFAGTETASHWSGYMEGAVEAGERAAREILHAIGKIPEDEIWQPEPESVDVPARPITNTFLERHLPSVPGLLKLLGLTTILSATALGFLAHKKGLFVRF
# [18] = biological target: human Tyrosine Protein Kinase Receptor Tie-2 (Tie2), TEK (gene 7010) (UniProt Q02763); assay: NVS_ENZ_hTie2: NovaScreen (NVS) Enzymatic Assay for human Tyrosine Protein Kinase Receptor Tie-2 (Tie2) (AID 2283225)
# How it was run: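 Substrate and product were separated by mobility shift and detected by fluorescence after a 1-hour reaction with recombinant Tie2. Chemicals passing a 25 uM single-point screen were titrated to a maximum of 50 uM. Results were normalized to DMSO baseline.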
# [19] = biological target: rat Corticotropin Releasing Factor Receptor (CRF), Crhr1 (gene 58959) (UniProt P35353); assay: NVS_GPCR_rCRF: NovaScreen (NVS) G Protein-Coupled Receptor Assay for rat Corticotropin Releasing Factor Receptor (CRF) (AID 2283300)
# How it was run: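 Single-concentration (25 uM, duplicate) radioligand binding on rat cortical membrane preparations, counted by scintillation after 2 h. Activity scored as signal loss relative to DMSO negative control.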
# [20] = read-out: xenobiotic metabolism (CYP2C9), CYP2C9 (gene 1559); assay: CLD_CYP2C9_6hr: CellzDirect (CLD) Gene Expression Assay for xenobiotic metabolism (CYP2C9) at 6 hours (AID 2283664)
# How it was run: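 Readout is qNPA chemiluminescence of CYP2C9 mRNA, taken 6 h after dosing of cultured human liver primary cells at several concentrations. Activity is the increase over 0.2% DMSO baseline. Morphology-based cytotoxicity flagged yes/no.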
# [21] = biological target: rat Monoamine Oxidase, MAO-B, Central (MAOBC), Maob (gene 25750) (UniProt P19643); assay: NVS_ENZ_rMAOBC: NovaScreen (NVS) Enzymatic Assay for rat Monoamine Oxidase, MAO-B, Central (MAOBC) (AID 2283238)
# Sequence of rat Monoamine Oxidase, MAO-B, Central (MAOBC), Maob (gene 25750) (P19643 whole entry, looked up): as above
# How it was run: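 Actives from a duplicate 25 uM screen went on to singleton concentration-response with a 50 uM maximum. Enzyme source was rat brain tissue MAO-B, assayed cell-free. Radiolabelled product was counted by scintillation 1.17 h post-dose, with signal loss relative to DMSO.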
# [22] = ATG_M_32_XSP2: Attagene TRANS-FACTORIAL Multi-Species (XSP2) HepG2 Assay for M19 Transcription Factor (Internal Marker) (AID 2283826)
# How it was run: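 Read-out: fluorescent reporter mRNA fragments resolved by capillary electrophoresis after RT-PCR, gain-of-signal versus DMSO baseline. Cells were human HepG2 carrying transfected multi-reporter units, exposed 24 h. Medium contained 3 nM 6-alpha-fluorotestosterone plus 1.5 nM norgestrel.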
# [23] = biological target: rat Gamma-Aminobutyric Acid Type A Receptor BDZ, alpha 6 site (GABARa6), Gabra6 (gene 29708) (UniProt P30191); assay: NVS_LGIC_rGABARa6: NovaScreen (NVS) Ligand-Gated Ion Channel Assay for rat Gamma-Aminobutyric Acid Type A Receptor BDZ, alpha 6 site (GABARa6) (AID 2283339)
# How it was run: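 Actives from a 25 uM duplicate screen were retested in concentration series (max 50 uM). Specific radioligand displacement from rat cerebellar membranes was counted by filter-based scintillation at 1 h; DMSO served as baseline.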
# [24] = biological target: Protein deacetylase HDAC6 (Homo sapiens) (UniProt Q9UBN7); assay: NVS_ENZ_hHDAC6: NovaScreen (NVS) Enzymatic Assay for human Histone Deacetylase 6 (HDAC6) (AID 2283164)
# How it was run: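 Concentration-response runs up to 50 uM followed a duplicate 25 uM single-point screen. Deacetylase activity of recombinant human HDAC6 read by fluorescence after 1 h, with mobility-shift separation of substrate and product; DMSO as baseline.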
structure (smiles),measurement,setting,value
CNCc1cc(F)ccc1Oc1ccc(Cl)c(Cl)c1,outcome,[1],inactive
c1ccc(Nc2ccccc2)cc1,outcome,[1],inactive
same,outcome,[2],inactive
C[C@@H](Oc1ccc(CNC(=O)c2cccnc2Oc2ccc3c(c2)OCO3)c(F)c1)C(=O)O,outcome,[1],inactive
same,outcome,[3],inactive
O=S(=O)(O)c1ccc(N=Nc2c(O)ccc3cc(S(=O)(=O)O)ccc23)cc1,AC50,[1],20.4 µM (active)
same,outcome,[4],inactive
same,outcome,[5],inactive
same,outcome,[6],inactive
CCc1c(C(=O)NN2CCCCC2)nn(-c2ccc(Cl)cc2Cl)c1-c1ccc(Br)cc1,outcome,[7],inactive
same,outcome,[8],inactive
same,outcome,[9],inactive
same,outcome,[10],inactive
same,outcome,[11],inactive
same,outcome,[4],inactive
same,outcome,[12],inactive
same,outcome,[13],inactive
O=C(Nc1ccc([N+](=O)[O-])cc1Cl)c1cc(Cl)ccc1O,outcome,[7],inactive
CCCCCCCCCCCCCCOS(=O)(=O)O,outcome,[14],inactive
same,outcome,[15],inactive
same,AC50,[5],24.2 µM (active)
CC[C@@H]1C[C@H](N(Cc2cc(C(F)(F)F)cc(C(F)(F)F)c2)C(C)=O)c2cc(C(F)(F)F)ccc2N1C(=O)OC(C)C,outcome,[1],inactive
same,outcome,[3],inactive
O=C1CCC(N2C(=O)c3ccccc3C2=O)C(=O)N1 (stereo unspecified),outcome,[1],inactive
Cc1nccn1-c1ccc(Sc2cccc(C3(C(N)=O)CCOCC3)c2)cc1,outcome,[1],inactive
same,outcome,[16],inactive
same,outcome,[17],inactive
same,outcome,[3],inactive
CCC(O)=C1C(=O)CC(C(=O)O)CC1=O (stereo unspecified),outcome,[1],inactive
same,outcome,[18],inactive
same,outcome,[19],inactive
same,outcome,[20],inactive
Cc1oc(-c2ccccc2)nc1CCOc1ccc(C[C@H](Nc2ccccc2C(=O)c2ccccc2)C(=O)O)cc1,outcome,[14],inactive
same,AC50,[21],25 µM (active)
same,outcome,[17],inactive
same,outcome,[22],inactive
Cc1c(-c2cccnc2)c2ccccc2n1CCCCC(=O)O,outcome,[1],inactive
same,outcome,[23],inactive
NCCO,outcome,[7],inactive
same,outcome,[8],inactive
same,outcome,[9],inactive
same,outcome,[24],inactive
same,outcome,[4],inactive
same,outcome,[2],inactive
same,outcome,[12],inactive
same,outcome,[17],inactive
